KB-3-1 tox: qHTS assay for MDR1-selective chemotherapeutics: Primary screen using the parental adenocarcinoma cell KB-3-1. Potency, µM (highest dose often 46.1 µM), most hits filed as cytotoxic. 400,000 compounds, 1.4% hits. KB-3-1 viability, CellTiter-Glo ATP luminescence, 72 h; also: % is scaled to controls: 0 for no effect and ±100 for the full control effect; nearly all actives have a fitted effect of over 60% in size
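Using CellTiter-Glo luminescence, growth of non-resistant KB-3-1 adenocarcinoma cells is assessed 72 h after pin-tool compound addition at 37 °C. Normalized responses across the concentration series yield fitted curves.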
KB-V1 cytotox: qHTS assay for MDR1-selective chemotherapeutics: Primary screen using the drug-selected MDR subline cells KB-V1; KB-V1 MDR cells viability, CellTiter-Glo, 72 h; Potency, µM (series often up to 46.1 µM), most hits filed as cytotoxic; 400,000 compounds, 3.4% hits; AID 1347076, 2019; also: % is scaled to controls: 0 for no effect and ±100 for the full control effect; nearly all actives have a fitted effect of over 60% in size
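Luminescent ATP read-out (CellTiter-Glo, 10 min) measures survival of drug-selected KB-V1 MDR cells after 72 h, 37 degrees C compound exposure. Medium: phenol-red-free DMEM, 10% FBS. Values from fitted concentration-response curves.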
MCF10A rerep: A quantitative high throughput screen for small molecules that induce DNA re-replication in MCF 10a normal breast cells; 350,000 compounds, 2.9% hits; Potency, µM (series often up to 46.1 µM), for inactives: at the top dose activity, positive = re-replication, actives largely listed as activators; MCF 10A DNA re-replication, Hoechst nuclear intensity, 48 h; also: % of control where 0% means no effect; nearly all actives have a fitted effect of over 50% in size
SW480 rereplic: A quantitative high throughput screen for small molecules that induce DNA re-replication in SW480 colon adenocarcinoma cells | SW480 DNA re-replication, Hoechst DNA content imaging, 48 h | Potency, µM (doses to about 46.1 µM), inactives show at the highest dose re-replication activation, usual class: activators | 340,000 compounds, 1.8% hits | AID 624297, 2012; also: % of control where 0% means no effect; nearly all actives have a fitted effect of over 55% in size
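Image-based read-out: total Hoechst fluorescence of nuclei (405 nm excitation, 500-530 nm emission), with hits raising the fraction of high-intensity nuclei. SW480 colon cells incubated 48 hr with compounds at 37 C.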
ELG1 DNA repair: qHTS screen for small molecules that inhibit ELG1-dependent DNA repair in human embryonic kidney (HEK293T) cells expressing luciferase-tagged ELG1. Potency, µM (series often up to 46.1 µM), without a hit: at the top dose activity change, negative = inhibition, hits mostly inhibitors. AID 504467, 2011. HEK293T ELG1-luciferase reporter, luminescence, 16 h; DNA damage induced by 5-fluorouridine. 330,000 compounds, 2.3% hits; also: % is scaled to controls: 0 for no effect and ±100 for the full control effect; nearly all actives have a fitted effect of over 55% in size
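DMSO vehicle served as the neutral condition. Each well held 2,000 cells given 5-fluorouridine plus compound; after 16 hr at 37 °C/5% CO2, ONE-Glo was added and luciferase measured 30 min later.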
An asterisk follows results filed as active; i = inactive; u = inconclusive; x = not tested or not shown; [ ] = dose if it differs, or a comment. Rows were chosen to be rich in hits. Some 8.1% of all compounds tested hit in one or more screens of this group. Calls follow the shape of the dose curve; as a rule, active = well fitted curve in the direction sought with a large enough effect; inconclusive = small, poorly fitted or top-dose-only effect, or another doubt; inactive = no such curve, though single readings can be large; an effect the other way counts as inactive or inconclusive. Potency is read from the fitted curve at half-maximal effect.

SMILES	KB-3-1 tox	KB-V1 cytotox	MCF10A rerep	SW480 rereplic	ELG1 DNA repair
COc1ccc2c(c1)[C@H]1[C@H](CO2)[C@H](c2ccccc2)[C@]2(C)C(=O)N(Cc3ccc(C)cc3)CC(=O)N12	u	i	6%	u	18µM*
O=C(N/C(=C/C=C/c1ccccc1)C(=O)N1CCCCC1)c1ccc([N+](=O)[O-])cc1	i	i	0.58µM*	-30%	23µM*
FC(F)C(F)(F)Oc1cccc(Nc2nccn3c(-c4cccc5ccccc45)cnc23)c1	i	u	x	x	x
CCNC(=O)OCC(CC)NC(=O)OCC(C)C (configuration not stated)	i	i	1%	-8%	0%
CCCCCCSc1ccc(-c2nc3ccc(C)cn3c2NCc2ccccc2)cc1	u	u	u	-2%[9.22 µM]	u
COc1cc(NC(=O)C2CCCN(S(=O)(=O)c3ccc4c(c3)CCCN4C(C)=O)C2)cc(OC)c1 (configuration not stated)	i	i	16%	28%	9.2µM*
Cc1c(NC(=O)/C=C/c2cn(-c3ccccc3)nc2-c2ccc(F)cc2)c(=O)n(-c2ccccc2)n1C	u	i	18µM*	18%	4%
COC(=O)c1ccccc1NC(=O)c1nc(-c2ccc(Cl)cc2)n2c1CCCCC2	i	u	x	x	x
CN(CC(=O)Nc1ccccc1Cl)C(=O)Cn1cc(C(F)(F)F)ccc1=O	i	i	-6%	-3%	20%
C=CCNc1nc(N)c(C(=C(C#N)C#N)c2ccc(Br)cc2)s1	u	18µM*	u	21µM*	18µM*
Cc1ccc(S(=O)(=O)Nc2ccccc2C(=O)Nc2nc(-c3ccc(F)cc3)cs2)cc1	12µM*	2.6µM*	5.8µM*	u	u
COC(=O)c1ccccc1NC(=O)c1cnn2c(C(F)F)cc(C3CC3)nc12	i	i	u	7%	u
O=S(=O)(c1ccc2ccccc2c1)N1CCCCCC1	i	i	-2%	-1%	u
O=C(Nc1ccc2c(c1)N(S(=O)(=O)c1cccs1)CCC2)c1c(F)cccc1F	i	i	12%	0%	u
COCCn1cnc2c(c1=O)c1nc3ccccc3nc1n2/N=C/c1ccco1	i	i	0%	-29%	-6%
O=C1C=C(N2CCOCC2)c2ccccc2C1=O	u	u	u	2.9µM*	u
O=C1C(C=Nc2ccccc2O)=C(O)c2ccccc21	i	i	5.2µM*	u	u
CCN(Cc1ccccc1)C(=O)C1CCN(Cc2ccc(SC)cc2)CC1	i	i	6%	-3%	-10%
COc1cc(NC(=O)c2cc3cc4ccc(OC)c(Cl)c4nc3s2)cc(OC)c1	i	i	x	x	x
COc1ccc2[nH]c(=O)c(CN(CCc3ccccc3)Cc3nnnn3CC3CCCO3)cc2c1 (configuration not stated)	i	i	4%	10%	u
Cc1noc(C)c1CSCC(=O)N1CCN(c2ccc([N+](=O)[O-])cc2)CC1	u	u	-9%	2%[9.22 µM]	21µM*
CCN(CC)S(=O)(=O)c1ccc(C(=O)NCCc2cc3c(OC)ccc(OC)c3[nH]c2=O)cc1	i	7.3µM*	u	0%	u
CC(C)(C)c1ccc(OCc2nc3ccccc3n2CCOc2ccccc2)cc1	i	i	x	x	x
CNC(=O)CC1C(=O)N(Cc2ccccc2)C(=S)N1NC(=O)c1cccc(F)c1 (configuration not stated)	i	21µM*	-7%	-9%	8%
Cc1ccc(S(=O)(=O)N2CCOCC2)cc1NC(=O)COC(=O)C1(C)CC1(Cl)Cl (configuration not stated)	i	i	-13%	-7%	u
COc1ccc(CNc2nc(N)nc3nc[nH]c23)cc1	i	i	x	x	x
